# Compound activity as filed in PubChem.
# Shown are actives, neighbours in structure and some others; about 6.9% of the full set was active somewhere.
# IL-1B inflam inh – qHTS for Inhibitors of Inflammasome Signaling: IL-1-beta AlphaLISA Primary Screen. THP-1 LPS/ATP IL-1B secretion, AlphaLISA, 16 h; hits give low values. activity change, % at 57.5 µM. 360,000 tested, 4.7% active. AID 743279, 2014; in the data active = activity change below about -50%; inconclusive = mostly about -30% to -49%
#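 Secreted IL-1B measured by AlphaLISA bead assay after 16 h compound exposure of THP-1 cells; compounds (final up to 57.5 uM) added 1 h before LPS (250 ng/mL) and ATP (1.25 mM) stimulation; lower signal means less secretion.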
# Giardia kill – Small Molecules that selectively kill Giardia lamblia: qHTS. 340,000 tested, 0.15% active. activity change, % at 7.66 µM, hits read low. Giardia lamblia trophozoite viability. AID 540267, 2011; in the data active = activity change below about -80%; inconclusive = between about -30% and that limit;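 note: parasites exposed to compound for two days anaerobically before the ATP read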
#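 Viability, read as ATP luminescence: trophozoites at 100 cells/well, compound added, 48 hrs anaerobic at 37 deg C, then 15-30 min room-temperature development before reading.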
# MCF10A rerep – A quantitative high throughput screen for small molecules that induce DNA re-replication in MCF 10a normal breast cells. MCF 10A DNA re-replication, Hoechst nuclear intensity, 48 h. Potency, µM (top dose mostly 46.1 µM), hits mostly activators. 350,000 tested, 2.9% active. AID 624296, 2012; note: nearly all actives have a fitted effect of over 50% in size
# SW480 rereplic – A quantitative high throughput screen for small molecules that induce DNA re-replication in SW480 colon adenocarcinoma cells | SW480 DNA re-replication, Hoechst DNA content imaging, 48 h | Potency, µM (top dose mostly 46.1 µM), actives largely listed as activators | 340,000 tested, 1.8% active | AID 624297, 2012; note: nearly all actives have a fitted effect of over 55% in size
#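 Readout is total intensity of Hoechst-stained nuclei, excited at 405 nm and collected at 500-530 nm. Compound treatment lasted 48 hr at 37 C in 5% CO2 before staining.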
# Vif-APOBEC3F blk – qHTS for Inhibitors of Vif-A3F Interactions: qHTS | HeLa A3F-eYFP + Vif (tagged APOBEC3F with the HIV-1 protein that degrades it), YFP fluorescence increase | 390,000 tested, 0.2% active | Potency, µM (series often up to 46.1 µM) | AID 602313, 2012; note: nearly all actives have a fitted effect of over 65% in size
#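 Fluorescence increase (Ex 488/Em 500-530) after overnight compound treatment at 37 deg C flags inhibition of Vif-driven A3F-eYFP loss in stable HeLa A3F-eYFP/Vif cells seeded overnight beforehand.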
# Vif-A3G inh – qHTS for Inhibitors of Vif-A3G Interactions: qHTS; DNA dC->dU-editing enzyme APOBEC-3G (Homo sapiens), Q9HC16; HeLa A3G-eYFP + Vif (tagged APOBEC3G with the HIV-1 protein that degrades it), YFP fluorescence, overnight; Potency, µM (titrated, usually from 46.1 µM), most hits filed as inhibitors; 410,000 tested, 0.076% active; AID 602310, 2012; note: nearly all actives have a fitted effect of over 60% in size
# Target sequence (Q9HC16 whole entry, looked up): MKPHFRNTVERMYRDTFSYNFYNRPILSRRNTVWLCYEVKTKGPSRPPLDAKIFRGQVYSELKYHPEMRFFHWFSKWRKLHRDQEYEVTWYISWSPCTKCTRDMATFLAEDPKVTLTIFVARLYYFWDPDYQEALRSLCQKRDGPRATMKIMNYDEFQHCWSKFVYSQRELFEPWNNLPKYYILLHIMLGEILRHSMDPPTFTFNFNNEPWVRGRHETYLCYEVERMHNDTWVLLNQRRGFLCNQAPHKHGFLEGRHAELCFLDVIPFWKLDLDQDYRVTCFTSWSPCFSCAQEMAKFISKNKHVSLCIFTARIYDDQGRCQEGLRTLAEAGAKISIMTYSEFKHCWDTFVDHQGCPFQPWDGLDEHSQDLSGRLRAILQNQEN
#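 Read-out is eYFP fluorescence (Ex 488/Em 500-530) from Vif-expressing HeLa A3G-eYFP cells; more signal means A3G escaped Vif-mediated degradation. Cells plated overnight, compound pinned in, incubated overnight at 37 deg C.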
# Numbers stand for hits; n = inactive; u = inconclusive; x = no result shown; ! = not confirmed by another sample; [ ] = dose if it differs, or a comment. Unless noted, calls come from the whole dose curve; as a rule, active = well fitted curve in the direction sought with a large enough effect; inconclusive = small, poorly fitted or top-dose-only effect, or another doubt; inactive = no such curve, though single readings can be large; an effect the other way counts as inactive or inconclusive.
SMILES,IL-1B inflam inh,Giardia kill,MCF10A rerep,SW480 rereplic,Vif-APOBEC3F blk,Vif-A3G inh
Cc1nnc(SCc2ccccc2Cl)c2cc3occc3n12,x,x,x,x,n,n
CCOC(=O)c1c(C)[nH]c(C)c1S(=O)(=O)N(C)CC(=O)N1CCN(c2ccccc2OC)CC1,x,x,x,x,n,n
COc1ccc(N2CCN(C(=O)c3cn(C4CCCCC4)c(=O)c4c3c3ccccc3n4C)CC2)cc1,x,x,x,x,n,n
CN1CCN(c2ccc(Cl)cc2NC(=O)/C=C/c2ccc(F)cc2)CC1,-73,n,u,u,n,n
CCOC(=O)c1cc(OC(=O)c2cccc(F)c2)n(-c2ccccc2)n1,x,x,x,x,n,n
COc1ccc(C)c2sc(NC(=O)CCS(=O)(=O)c3ccccc3)nc12,-90,n,u,u,n,n
CCOC(=O)c1c(NC(=O)C(C)Sc2cn(CCNC(=O)c3ccc(OC)cc3)c3ccccc23)sc2c1CCC2 (centres undefined),x,x,x,x,n,n
O=C(O)c1ccc(CNS(=O)(=O)c2ccc(Oc3ccccc3Cl)cc2)cc1,n,n,u,0.164µM,n,n
CC(=O)Nc1cccc(Nc2nc3ccccc3n3c(C)nnc23)c1,x,x,x,x,n,n
N=c1c(C(=O)NC2CCCCC2)cc2c(=O)n3ccccc3nc2n1Cc1ccco1,n,n,u,21µM,n,n
CCN1CCN(Cc2ccc(NC(=O)c3cc(NC(=O)c4ccno4)cc(OC)c3)cc2C(F)(F)F)CC1,u,n,u,n,n,n
O=C(c1ccc(Br)c([N+](=O)[O-])c1)N1CCN(Cc2ccccc2)CC1,u,n,n,n,n,n
Clc1nc(NCC2CCCO2)c2[nH]cnc2n1 (centres undefined),x,n,x,x,x,n
Cc1ccc(Cn2ccn(Cc3ccccc3F)c(=O)c2=O)cc1,x,x,x,x,n,n
O=C(OC1CCCCC1)c1ccc(NC(=O)c2ccco2)cc1,n,n,14.6µM,n,n,n
C[C@@H]1CC2[C@@H]3CC[C@H]4CC(=O)CC[C@]4(C)C3=CC[C@]2(C)[C@@]1(O)C(=O)CO (some centres undefined),n,n,n,n,n,n
Cc1cc(C)c2c(c1)C1C=CCC1C(C(=O)O)N2 (centres undefined),x,n,x,x,x,n
O=C(Nc1cccc(Cl)c1)Nc1sccc1-c1nc2ccccc2s1,x,n,16µM,18µM,u,n
Cc1ccc(C(=O)N2CCN(c3ccccn3)CC2)cc1C,n,n,n,n,n,n
Clc1ccc(C(c2cccs2)N2CCNCC2)cc1 (centres undefined),-50,x,x,x,n,n
CC1CCN(c2nc(/C=C/c3ccccc3)nc3ccccc23)CC1,n,n,21µM,n,n,n
Cc1cc(C)c2c(NC(=S)NC(=O)c3ccccc3)nn(C)c2n1,n,n,n,n,n,n
CSc1ccc(/C=C2\C=Cc3ccc([N+](=O)[O-])cc32)cc1,x,x,x,x,x,n
Cc1ccccc1C(=O)c1cccn1CC(=O)NCCCN1CCCCC1,n,n,n,n,n,n
COc1cc(OC)c2c(-c3cccc(-c4ccc(F)c(Cl)c4)c3)cc(=O)oc2c1,n,n,4.61µM,u,n,n
SMILES,IL-1B inflam inh,Giardia kill,MCF10A rerep,SW480 rereplic,Vif-APOBEC3F blk,Vif-A3G inh
CCN(CC)C(=O)c1scc2c1OCCO2,-56.1,n,n,n,n,n
COc1ccc(C2CC(c3ccccc3)=NN2C(=O)CN2CCN(Cc3ccccc3)CC2)cc1 (centres undefined),-66,n,n[9.22 µM],n,n,n
O=C1N(Cc2cccc(Cl)c2)C[C@@H]2C[C@@H](c3cccn3-c3nccs3)N3CCC[C@@]123,-81.9,n,u,n,n,n
Cc1ccc2nc3c(c(Nc4ccc5c(c4)OCCO5)c2c1)CCC3,-92,n,u,n,n,n
O=C(Nc1nc2ccccc2[nH]1)c1ccc(F)cc1,n,u,n,u,n,n
Cc1cc2ccccn2c1C(C[N+](=O)[O-])c1ccc(N(C)C)cc1 (centres undefined),n,n,n,n,n,n
N#Cc1ccc(-c2ccccc2)nc1SCCN1CCOCC1,-75,n,n,n,n,n
Cn1c(=O)c(C(=O)NNC(=O)c2ccc(Br)cc2)c(O)c2ccccc21,n,n,23µM,n,n,n
O=C1N/C(=C\c2ccc(O)cc2)C(=O)c2ccccc21,n,n,3.16µM,12.6µM,n,n
CCOC(=O)c1sc(NC(=O)Nc2cccc(Cl)c2)cc1C,-76.0,n,u,n,u,n
CCOc1ccc(N2CC(NC(=O)c3ccc(S(=O)(=O)N4CCCCC4)cc3)CC2=O)cc1 (centres undefined),x,x,x,x,n,n
CC1CCCC/C1=N\NC(=S)Nc1cccnc1 (centres undefined),n,n,n,n,n,n
CC(=O)Nc1ccc(S(=O)(=O)N2CCSc3ccccc32)cc1,n,n,6.5µM,3.7µM,n,u
COC(=O)c1ccccc1NC(=S)NC(NC(=O)COc1ccccc1)C(Cl)(Cl)Cl (centres undefined),-77,n,u,n,u,n
NCCCn1c(C(=O)c2cc(Cl)c(N)c(Cl)c2)c2ccc([N+](=O)[O-])cc2[n+]1[O-],n,u,n,1µM,n,n
CCNc1ccc(C(=O)OCC)cc1NC(=O)c1cccc(N(C)C)c1,n,n,n,n,n,u
Cc1ccc(S(=O)(=O)N(C)CC(=O)N(CC(C)C)C2CCS(=O)(=O)C2)cc1 (centres undefined),n,n,n,4.1µM,n,n
Clc1cccc(C[n+]2cc(-c3ccccc3)n3c2CCC3)c1,n,n,n,n,n,n
